Assay outcomes from PubChem BioAssay.
Only some compounds are listed: those with a hit (about 2.2% of all), similar ones and a draw of the others.
Beta apoptosis: blocks beta cell apoptosis; hit rate 0.8% among 300,000; protection from apoptosis, % (no concentration beside the values); INS-1E cytokine-induced death, ATP luminescence, 48 h; percent of positive-control rescue, neutral wells zero; AID 435005;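 active = Every replicate reaches about 75%, or at least half do and their mean reaches it too, limit read from the data; inconclusive = At least half of replicates reach the limit but their mean does not; inactive = Under half of replicates reach the limit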;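 also: 0% = cytokine-treated negative control wells and 100% = positive control rescue; higher means more ATP so stronger rescue from cytokine killing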
CSC inhib: blocks cancer stem cells | cancer stem cell-like cells viability, luminescence | inhibition, % at 7.5 µM | hit rate 1.1% among 300,000; in the data active = inhibition above about 75%; inconclusive = no clear call, values can overlap the other calls; tested in HMLE shEcad cells
PfHsp90 set2: reduces growth (ATP signal) of yeast expressing P. falciparum Hsp90 | S. cerevisiae expressing PfHsp90, BacTiter-Glo ATP, 48 h; yeast lacking PDR1 and PDR3 efflux regulators | hit rate 0.32% among 310,000 | inhibition, % at 9.4 µM | AID 504621;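 active = every replicate shows inhibition above about 80%, whatever the replicate mean, limit read from the data; inconclusive = mean inhibition reaches the set limit but some replicate falls short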;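 also: 0% = DMSO neutral controls and 100% = 20 µM radicicol positive controls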
Calb FLC: C. albicans growth modulation with fluconazole | growth inhibition, % (no concentration beside the values) | hit rate 0.57% among 300,000 | C. albicans CaCi-2 (fluconazole-resistant clinical isolate) + fluconazole, Alamar Blue growth, 48 h;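 active = growth inhibition above about 58% in most replicates, limit read from the data, passing the limit was not always enough; inconclusive = exactly half the replicates above a set limit; inactive = most replicates below a set limit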;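 also: all wells also contain fluconazole at 8 µg/ml as a sub-toxic cotreatment; 0% = median of DMSO wells and 100% = median of geldanamycin control wells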
Shn3 3UTR inh: Schnurri-3 reporter inhibition in Clone20 osteoblasts; Clone20 osteoblast Shn3 3'UTR firefly luciferase, 24 h; inhibition, % at 12.5 µM; hit rate 0.52% among 360,000; AID 588674;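 active = mean inhibition of at least 75% with every replicate also reaching 75%; inconclusive = mean inhibition at least 75% but some replicate below; inactive = mean inhibition below 75%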;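 also: 0% = median of neutral control wells and 100% = pilot-screen positive control compound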
* marks the source's active call; other numbers are inactive results.

Screening COc1ccccc1-c1cc(C(F)(F)F)nc(S(C)(=O)=O)n1 returned Beta apoptosis 2.1, CSC inhib 85.4*, PfHsp90 set2 2.5, Calb FLC -6.8 and Shn3 3UTR inh 96.5*.
`Cn1c(=O)c2nc(NCc3ccccc3)cnc2n(C)c1=O` gave Beta apoptosis -0.2, CSC inhib -14.6, PfHsp90 set2 -36.4, Calb FLC -8.5 and Shn3 3UTR inh 2.6.
`O=C(c1ccccc1)c1c2c(cc3sc4ccccc4[n+]13)-c1cccc3cccc-2c13` gave Beta apoptosis 98.4*, CSC inhib 63.7, PfHsp90 set2 -25.0 and Shn3 3UTR inh 78.4.
Fc1ccc(C(c2ccc(F)cc2)N2CCN(C/C=C/c3ccccc3)CC2)cc1 was read as Beta apoptosis 15.4, CSC inhib 98.7*, PfHsp90 set2 -1.2 and Shn3 3UTR inh 12.8.
Screening COc1ccc(OC)c(NC(=O)CSc2ncnc3c2cnn3-c2ccccc2Cl)c1 returned Beta apoptosis 129.3*, PfHsp90 set2 -26.4, Calb FLC -1.8 and Shn3 3UTR inh 89.3*.
C[C@@H](C(=O)CC(=O)OC(C)(C)C)[C@@H](O)c1ccccc1 was read as Beta apoptosis -5.9, CSC inhib -13.3, PfHsp90 set2 -0.1, Calb FLC -10.4 and Shn3 3UTR inh -43.6.
CN(C)c1ccc(C=c2c3ccccc3n3c2c2ccccc2[n+]3C)cc1 was read as PfHsp90 set2 -24.4 and Shn3 3UTR inh 92.6*.
For COc1ccc(S(=O)(=O)Nc2ccc(O)c3ccccc23)cc1 the results were Beta apoptosis 123.6*, PfHsp90 set2 -1.8, Calb FLC -20.0 and Shn3 3UTR inh 16.0.
Screening O=S(=O)(Nc1cccc2cccnc12)c1ccccc1 returned Beta apoptosis 29.3, CSC inhib 43.1, PfHsp90 set2 -30.3, Calb FLC -0.2 and Shn3 3UTR inh 78.8.
CCN1CCN(c2cc(-c3ccccc3)nc3cc(-c4cccc(F)c4)nn23)CC1 was read as Beta apoptosis 8.0, CSC inhib inconclusive, PfHsp90 set2 13.5, Calb FLC 35.6 and Shn3 3UTR inh 22.7.
`Cc1nc2ccccc2n1Cc1ccccc1` gave Beta apoptosis 4.7, CSC inhib 18.3, PfHsp90 set2 4.0, Calb FLC -19.0 and Shn3 3UTR inh 49.5.
For Nc1cc2c3c(cccc3c1)C(=O)N(CCN1CCCC1)C2=O the results were Beta apoptosis 75.1*, CSC inhib 35.7, PfHsp90 set2 29.6, Calb FLC -3.6 and Shn3 3UTR inh 6.2.
Screening COc1ccc(C2NCCc3c2[nH]c2ccccc32)cc1COc1ccc(F)cc1 (stereo not given) returned Beta apoptosis 104.4*, CSC inhib inconclusive, PfHsp90 set2 22.5, Calb FLC 3.4 and Shn3 3UTR inh -28.2.
COc1ccc(NC2CCCN(C(=O)CCc3ccncc3)C2)cc1OC (stereo not given) was read as Beta apoptosis 1.6, PfHsp90 set2 9.8, Calb FLC -9.1 and Shn3 3UTR inh 5.7.
`CCc1ccc(OCC(=O)c2c(O)c3ccccc3oc2=O)cc1` gave Beta apoptosis -0.8, CSC inhib -7.6, PfHsp90 set2 -10.4, Calb FLC 1.4 and Shn3 3UTR inh -7.7.
Screening COc1ccc(-c2cc(-c3ccccc3)nc(SC(C)C(=O)O)c2C#N)cc1 (stereo not given) returned Beta apoptosis -3.1, CSC inhib 16.4, PfHsp90 set2 -30.3, Calb FLC 42.0 and Shn3 3UTR inh -22.6.
For CC1=NNC(=O)/C1=C\c1cn(-c2ccccc2)nc1-c1ccccc1 the results were Beta apoptosis 109.1*, CSC inhib 69.7, PfHsp90 set2 45.5, Calb FLC 4.0 and Shn3 3UTR inh 97.3*.
For COc1cccc(CN2CC(C(=O)N3CCCO3)CCC2=O)c1 (stereo not given) the results were Beta apoptosis -3.3, CSC inhib -3.4, PfHsp90 set2 2.0, Calb FLC 4.7 and Shn3 3UTR inh 3.4.
`CCN1C(=O)C(CC(=O)Nc2ccc(OC)cc2)N(CCc2ccc(F)cc2)C1=S` (stereo not given) gave Beta apoptosis 15.4, CSC inhib 23.8, PfHsp90 set2 12.1, Calb FLC 6.5 and Shn3 3UTR inh 19.8.
Screening CC(=O)OCC1OC(n2cc(F)c(=O)[nH]c2=O)C(OC(C)=O)C1OC(C)=O (stereo not given) returned Beta apoptosis 7.0, CSC inhib 12.1, PfHsp90 set2 1.0, Calb FLC -2.0 and Shn3 3UTR inh 28.6.
CC(=Cc1ccccc1)C(=O)c1ccccc1 was read as Shn3 3UTR inh 9.7.
COc1ccc(OCC(=O)Nc2c3c(nn2-c2ccccc2)CS(=O)(=O)C3)cc1 was read as Beta apoptosis -1.3, CSC inhib -6.2, PfHsp90 set2 24.4, Calb FLC 4.1 and Shn3 3UTR inh -6.5.
CCOC(=O)c1ccc(N2C(=O)CC(N3CCC(Nc4ccc(F)cc4)CC3)C2=O)cc1 (stereo not given) was read as Beta apoptosis -1.1, CSC inhib -6.1, PfHsp90 set2 128.3*, Calb FLC 16.3 and Shn3 3UTR inh 4.6.
c1ccc(C[n+]2c(-c3ccccc3)csc2Nc2ccccc2)cc1 was read as Beta apoptosis 10.7, CSC inhib 83.2*, PfHsp90 set2 -14.2, Calb FLC -3.9 and Shn3 3UTR inh -29.3.
CN1CC(c2ccccc2)C2(SC(=S)N(Cc3ccco3)C2=O)C12C(=O)Nc1ccccc12 (stereo not given) was read as Beta apoptosis 3.8, CSC inhib 104.5*, Calb FLC -6.9 and Shn3 3UTR inh 13.8.
Screening O=C(CCCN1CCN(c2ccccc2)CC1)c1ccc(F)cc1 returned Shn3 3UTR inh 1.0.
Screening O=C1c2c(O)ccc(O)c2C(=O)c2c(NCCNCCO)ccc(NCCNCCO)c21 returned Beta apoptosis 66.8, CSC inhib 97.0*, PfHsp90 set2 7.0 and Shn3 3UTR inh 92.6*.
CCSc1ncc(/C=N/Nc2ccc(Cl)cc2)n1C was read as Beta apoptosis -0.1, CSC inhib 92.9*, Calb FLC -1.4 and Shn3 3UTR inh -81.9.
For O=C(OCc1ccccc1)N(CCCCN(CCCNCc1ccccc1)C(=O)OCc1ccccc1)CCCNCc1ccccc1 the results were PfHsp90 set2 -33.3 and Shn3 3UTR inh 99.1*.
